Bioassay records: PubChem BioAssay, several laboratories
TcdB inh: inhibitors of Clostridioides difficile toxin B glycohydrolase | P18177 | TcdB glycohydrolase enzymatic assay, plate reader | inhibition, % at 9.99 µM | actives 0.24% (n = 350,000); in the data active = inhibition above about 10%
FadD28 FP inh: blocks FadD28 binding to the bisubstrate probe; inhibition, % at 12.5 µM; fluorescence polarization; actives 0.22% (n = 360,000); AID 588549; in the data active = inhibition above about 8.5%, passing the limit was not always enough
PriA SSB inh: K. pneumoniae PriA-SSBct interaction inhibition; AlphaScreen SSBct-PriA binding, biotinylated peptide; inhibition, % at 33 µM; actives 0.6% (n = 430,000); AID 1272365; in the data active = inhibition mostly above about 37%, no sharp cut-off; inactive = mostly below about 20%
PrP UTR inh: inhibition of PrP 5' UTR reporter expression; cell-based PrP 5' UTR mRNA reporter, plate reader; inhibition, % (test concentration not listed); actives 0.35% (n = 340,000); in the data active = inhibition above about 52%
Mtb BioA inh: blocks M. tuberculosis BioA enzyme activity; purified M. tuberculosis BioA enzyme, plate reader; inhibition, % at 9.99 µM; actives 0.096% (n = 360,000); in the data active = inhibition above about 40%
Mtb hypoxia rep: inhibitors of hypoxia-regulated fluorescent reporter in Mycobacterium tuberculosis. M. tuberculosis hypoxia-regulated fluorescent reporter, fluorescence. actives 0.1% (n = 300,000). fluorescence inhibition, % (test concentration not listed); in the data active = fluorescence inhibition mostly above about 23%, no sharp cut-off; inactive = mostly below about 17%
A number is an active result; i = inactive; nt = no result shown. This is a sample that favours compounds with a hit; in the whole collection about 1% have one here.

SMILES | TcdB inh | FadD28 FP inh | PriA SSB inh | PrP UTR inh | Mtb BioA inh | Mtb hypoxia rep
O=C(Oc1ccc(C=Nc2ccccc2Br)cc1)c1ccccn1 | nt | nt | i | nt | nt | nt
C=CC(=O)Nc1cccc(Oc2ccnc(Nc3ccc(N4CCN(C)CC4)cc3)n2)c1 | i | i | 61.2 | i | i | nt
CSc1ncc(Cl)c(C(=O)Nc2nnc(SC/C=C/c3ccccc3)s2)n1 | i | 15.1 | i | i | i | i
COc1ccc(OC)c(Nc2nc(-c3sc(NC(=O)C(C)(C)C)nc3C)cs2)c1 | i | i | i | i | i | i
Cc1noc(C)c1NC(=O)Nc1ccc2c(c1)C(=O)N([C@H](C)CO)C[C@@H](C)[C@@H](CN(C)C)O2 | i | nt | nt | nt | i | nt
Fc1ccc(-n2nnc(-c3cccnc3)n2)cc1 | i | i | i | i | i | i
O=C(Cc1c(O)c2ccccc2[nH]c1=O)NCc1ccccc1F | nt | i | i | i | i | nt
Cc1cc(=O)[nH]c(NN=Cc2c(O)n(-c3ccccc3)c(=O)c3ccccc23)n1 | nt | nt | 85.0 | nt | nt | nt
COc1ccc(C(=O)NC(CC(=O)O)c2cc([N+](=O)[O-])ccc2Cl)c(SC)c1 (stereo unspecified) | 33.7 | i | i | i | nt | i
Oc1ccc(/C=N/Nc2ncnc3nc[nH]c23)cc1 | 10.3 | i | nt | nt | i | nt
C(=NNc1nncc2ccccc12)c1ccccn1 | nt | nt | 51 | nt | nt | i
CCOc1ccccc1OCCCC(=O)Nc1cccc(S(=O)(=O)N2CCOCC2)c1 | i | i | i | i | i | 26.3
CS(=O)(=O)N(Cc1ccccc1)c1ccccc1C(=O)Nc1ccccc1C(=O)NCc1ccco1 | i | i | i | i | i | i
CC(C)(C)C1CCC(=NNc2ccc(S(N)(=O)=O)cc2[N+](=O)[O-])CC1 (stereo unspecified) | i | i | 44.6 | i | nt | i
COc1ccccc1CNC(=O)CCCc1cn(C)c2ccccc12 | i | i | i | i | i | i
NS(=O)(=O)c1ccc(Nc2nc(-c3ccc(O)cc3)cs2)cc1 | nt | 10.5 | i | i | i | i
S=C1NC2(CCCCC2)Cc2ccccc21 | nt | i | 44.1 | i | i | i
C[C@@H]1CN([C@@H](C)CO)C(=O)c2cc(C#Cc3cccnc3)cnc2O[C@@H]1CN(C)S(C)(=O)=O | i | nt | nt | nt | i | nt
CC(=NNC(=O)c1n[nH]c2c1CCC2)c1cccs1 | nt | nt | i | nt | nt | i
CCOc1ncccc1C(=O)Nc1ccc2c(c1)OCO2 | i | i | i | i | nt | nt
COc1cc(CNC(=O)c2cc(-c3cc(F)ccc3OC(C)C)n[nH]2)cc(OC)c1 | i | i | nt | nt | i | nt
CCOc1ccc(NC(=O)c2cc(S(=O)(=O)N3CCOCC3)cs2)cc1 | i | i | i | i | i | i
Cc1nnc(NCc2ccccc2)c2ccccc12 | i | i | i | i | i | 80.8
O=C(CCC(=O)N1CCSc2ccccc21)Nc1cccc(F)c1 | 10 | i | i | i | i | i
O=c1cnnc(NN=Cc2ccccn2)[nH]1 | nt | nt | 71 | nt | nt | i
SMILES | TcdB inh | FadD28 FP inh | PriA SSB inh | PrP UTR inh | Mtb BioA inh | Mtb hypoxia rep
O=C(CSc1nc(-c2ccccc2)cs1)Nc1ccccc1[N+](=O)[O-] | i | i | 48.4 | i | nt | i
CN(C)C(=O)C1CCNCC1 | nt | nt | 39 | nt | nt | nt
O=C(Cc1csc(Nc2ccccc2)n1)N1CCN(Cc2ccc3c(c2)OCO3)CC1 | nt | nt | i | nt | nt | nt
O=C(O)C=Cc1c[nH]c2nccnc12 | i | i | nt | nt | i | nt
Cc1c(Cc2ccccc2)sc(/N=C/c2c(O)ccc3ccccc23)c1C(N)=O | nt | i | nt | i | i | nt
CC(C)c1ccc(/C=C/C(=O)Nc2nn[nH]n2)cc1 | nt | nt | nt | nt | nt | i
COc1cc(C=NNC2=NCCCCC2)ccc1O | nt | nt | i | nt | nt | i
CO[C@H]1CN(C)C(=O)c2cc(NC(C)=O)ccc2OC[C@H](C)N(C(=O)c2ccccc2)C[C@H]1C | i | nt | nt | nt | i | nt
CC1CCCN(C(=S)Nc2ccc(F)cc2)C1 (stereo unspecified) | 12 | i | i | i | nt | i
COc1ccc(CNC(=O)C(C)OC(=O)c2cccs2)cc1 (stereo unspecified) | i | i | i | i | i | i
Cc1ccc(C=NNC(=O)Cn2ccc(C(F)(F)F)n2)o1 | nt | nt | i | nt | nt | i
CC1(C)CC(=O)C(C=Nc2ccc(O)cc2)=C(O)C1 | 31.7 | i | i | i | i | i
c1ccc(-c2cn(C[C@H]3CC[C@@H]([C@@H]4CC[C@H](Cn5cc(-c6ccccn6)nn5)O4)O3)nn2)nc1 | i | i | 100.8 | i | i | nt
COC(=O)C1CC(Oc2ccccc2F)CN1C(=O)c1ccc2nsnc2c1 (stereo unspecified) | nt | nt | i | nt | nt | nt
COc1ccc(CSCC(=O)Nc2ccc(S(=O)(=O)N3CCCCCC3)cc2)cc1 | nt | 11.8 | i | i | nt | i
CCCCc1ccc(NC(=S)Nc2ccc(Nc3ccc(OC)cc3)cc2)cc1 | nt | i | 83.8 | i | nt | i
CC(=O)C1=CN(CC2CCCCC2)CCC1=O | i | i | i | i | i | i
CCN1CCN(Cc2ccc(NC(=O)c3cc(NC(=O)c4cncc(-c5cccs5)c4)cc(OC)c3)cc2C(F)(F)F)CC1 | i | i | 42 | nt | i | nt
CC(C)C1NCCc2c1sc1ccccc21 (stereo unspecified) | i | i | i | i | i | i
C[C@H](CO)N1C[C@H](C)[C@@H](CN(C)C(=O)c2ccccc2)OCc2ccccc2-c2ccccc2C1=O | i | nt | nt | nt | i | nt
CCOC(=O)N1CCC(NC(=O)C2CCN(C(=O)N3CCOc4ccccc43)CC2)CC1 | nt | i | i | i | i | i
COC(=O)c1c(NC(=O)CCCC(=O)O)sc2c1CCC2 | i | i | 73 | i | i | i
CCOCCCNC(=O)N1CCOCC1 | nt | i | i | i | i | i
Cn1nc([N+](=O)[O-])c(C(C#N)c2nc3ccccc3n2C)c(Cl)c1=O (stereo unspecified) | nt | 12 | i | i | nt | i
O=C(Nc1nc(-c2ccccn2)cs1)c1ccc(N2CCOCC2)nc1 | nt | nt | 94.8 | nt | nt | nt
SMILES | TcdB inh | FadD28 FP inh | PriA SSB inh | PrP UTR inh | Mtb BioA inh | Mtb hypoxia rep
COc1cccc2cc(C(=O)NC[C@H]3CCCN3c3ccccc3)oc12 | nt | nt | 29 | nt | nt | nt
CC(=O)c1c(C)n([O-])c2ccc(C)cc2[n+]1=O | nt | i | i | i | i | 64
CCc1nc2ccc(C(=O)NCCC(C)C)cn2c1N(CC)CCOC | i | i | nt | nt | i | nt
CCN(CC(=O)Nc1ccccc1C(F)(F)F)C(=O)c1cccc(S(=O)(=O)N2CCN(C)CC2)c1 | i | i | i | i | i | i
O=C(COc1ccc(Cl)cc1Cl)Nc1ccc(C(=O)Nc2ccccc2C(=O)O)cc1 | i | i | i | i | i | i
O=C1c2cc([N+](=O)[O-])ccc2-c2cc(Br)c(N=C(NO)C(F)(F)F)cc21 | i | i | i | i | nt | nt
CCc1cccc(NC(=O)COC(=O)/C=C/c2cccs2)c1 | i | 20 | i | i | i | i
COc1ccccc1NC(=O)Nc1nc(CC(=O)Nc2ccc(N(C)C)cc2)cs1 | i | i | 74 | i | i | nt
COc1ccc(-c2csc(Nc3ccc(S(=O)(=O)Nc4cc(C)on4)cc3)n2)cc1 | i | 10.4 | i | i | nt | nt
Cc1ccc(S(=O)(=O)Oc2ccccc2/C=N/O)cc1 | i | i | nt | i | i | nt
Cc1[nH]c2ccccc2c1CC#N | i | i | i | i | i | i
O=C(O)c1ccccc1-c1ccc(/C=c2\sc3nc4cc(Br)cnc4n3c2=O)o1 | nt | 23.7 | nt | i | i | nt
